# Sfp PPTase inh: inhibitors of Bacillus subtilis Sfp phosphopantetheinyl transferase; Biochemical Sfp PPTase activity, qHTS; actives 3.5% (n = 310,000); Potency, µM, inactives show largest response in the series, negative = inhibition, hits mostly inhibitors;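 further: the enzyme is Sfp with the accession as filed and its product quenches rhodamine fluorescence; 0% = enzyme reaction without inhibitor and -100% = no enzyme wells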
#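 Step 1, compound plus 15 nM Sfp-PPTase, 15 min, room temperature. Step 2, add rhodamine-CoA (5 uM) and BHQ-2-YbbR (12.5 uM). Step 3, read 525/598 nm fluorescence at 0 and 30 min.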
# JMJD2A Tudor: JMJD2A Tudor domain (human) inhibition; O75164; AlphaScreen JMJD2A-Tudor / H3K4me3 peptide binding; Potency, µM (titrated, usually from 114 µM), inactives show top-dose activity change, negative = inhibition, usual class: inhibitors; actives 4.4% (n = 390,000); AID 504339; further: on the % scale 0 is the no-effect control and ±100 the full control effect; nearly all actives have a fitted effect of over 50% in size
# G9a inh: blocks human histone lysine methyltransferase G9a. G9a H3K9 monomethylation, AlphaScreen, 2 h. Potency, µM (highest dose often 102 µM), for the others: at the highest dose activity, negative = inhibition, most hits filed as inhibitors. actives 8.8% (n = 350,000). AID 504332; further: on the % scale 0 is the no-effect control and ±100 the full control effect; nearly all actives have a fitted effect of over 75% in size
# Target sequence (Q96KQ7 913-1193 limits assumed): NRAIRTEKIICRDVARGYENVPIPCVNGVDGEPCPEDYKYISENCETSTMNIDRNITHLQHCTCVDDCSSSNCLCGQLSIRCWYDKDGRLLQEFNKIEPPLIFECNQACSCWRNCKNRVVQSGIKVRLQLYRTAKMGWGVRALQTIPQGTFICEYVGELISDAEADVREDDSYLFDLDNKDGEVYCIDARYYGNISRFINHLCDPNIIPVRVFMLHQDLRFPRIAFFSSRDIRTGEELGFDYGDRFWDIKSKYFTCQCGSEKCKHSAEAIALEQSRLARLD
#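 AlphaScreen detection with an anti-monomethyl H3K9 antibody quantified product after a 2 h room-temperature reaction containing 500 nM biotinylated H3K9 peptide, 20 µM SAM and 20 nM enzyme, which had been preincubated 15 min with compound.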
# HP1b chromo inh: blocks HP1-beta chromodomain binding to methylated histone tails; AlphaScreen HP1-beta / biotin-H3K9me3 peptide binding; Potency, µM (highest dose often 114 µM), inactives show at the top dose activity change, negative = inhibition, most hits filed as inhibitors; actives 0.56% (n = 390,000); AID 540317; further: nearly all actives have a fitted effect of over 70% in size
# Target sequence (P83916 whole entry, looked up): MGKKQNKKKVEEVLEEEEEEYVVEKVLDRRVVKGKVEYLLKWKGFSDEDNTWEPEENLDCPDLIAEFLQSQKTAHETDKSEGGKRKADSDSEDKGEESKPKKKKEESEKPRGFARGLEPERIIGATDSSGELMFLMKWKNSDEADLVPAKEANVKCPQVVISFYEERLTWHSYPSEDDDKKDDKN
#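 HP1-beta protein (50 nM final) preincubated 30 min at room temperature with biotinylated H3(1-18)K9me3 peptide (50 nM) in PBS pH 7.4, 0.01% Tween-20, then compound added for 30 min. AlphaScreen streptavidin donor/nickel chelate acceptor beads (10 ug/mL final), 30 min dark, luminescence read.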
# L3MBTL1 inh: inhibitors of human L3MBTL1; AID 485360; AlphaScreen L3MBTL1–H3K9me1 peptide binding; Potency, µM (titrated, usually from 57.1 µM), inactives show at the top dose activity, negative = inhibition, hits mostly inhibitors; Q9Y468; actives 0.66% (n = 230,000); further: on the % scale 0 is the no-effect control and ±100 the full control effect; nearly all actives have a fitted effect of over 60% in size
#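 Displacement of a biotinylated histone H3(1-15) peptide monomethylated at Lys9 (75 nM) from L3MBTL1 (50 nM) was measured by AlphaScreen after a 30 min room-temperature compound incubation; cefsulodin titration served as intraplate control.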
# BAZ2B inh: blocks human BAZ2B; AlphaScreen BAZ2B-H3K14Ac peptide displacement; AID 504333; actives 4.4% (n = 360,000); Potency, µM (top dose mostly 114 µM), inactives show top-dose activity change, negative = inhibition, usual class: inhibitors; Q9UIF8; further: on the % scale 0 is the no-effect control and ±100 the full control effect; nearly all actives have a fitted effect of over 60% in size
#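 Compounds, titrated to a top concentration of 110 uM, were incubated 30 min at room temperature with preformed BAZ2B/acetyl-K14 H3 peptide complex (50 nM each). Proximity signal was measured by AlphaScreen after 20 min with beads.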
# * hit, by the source's call; ? = inconclusive; . = no result shown; [ ] = dose if it differs, or a comment. A selection: hits, their analogues and other compounds. The true share with any hit is near 12%. The call rests on the fitted dose curve; in most records, active means well fitted curve in the direction sought with a large enough effect; inconclusive means small, poorly fitted or top-dose-only effect, or another doubt; inactive means no such curve, though single readings can be large; an effect the other way counts as inactive or inconclusive. Potency means the concentration at half of the fitted maximal effect.
SMILES,Sfp PPTase inh,JMJD2A Tudor,G9a inh,HP1b chromo inh,L3MBTL1 inh,BAZ2B inh
O=C(CCN1CCCCC1)c1ccc2c(c1)OCCO2,-14%,-15%,8.9µM*,3%,-1%,6%
C=CCNC(=S)/C(=C(/[O-])c1ccccc1Br)[n+]1ccccc1,0%,2%[11.4 µM],?,50%,1%,-22%
OCCN1CCN(Cc2ccc3ccccc3c2)CC1,-29%,20µM*,.,?,-13%,50µM*
Cc1ccc(S(=O)(=O)N2CCc3ccccc3C2CC(=O)O)cc1 (centres undefined),1%,1%,79µM*,40%,11%,-16%
COc1ccc(OC)c(NC(=O)NCCN2CCN(c3ccccc3)CC2)c1,1%,-20%,?,-10%,.,-2%
Cc1ccccc1OCCCN1CCCC1,-5%,3.5µM*,40µM*,-38%,-19%,-35%
Cc1ccc(C)c(NC(=O)c2nnn(Cc3ccc(F)cc3Cl)c2N)c1,.,-10%,-10%[59 µM],40%,.,3%
COc1ccccc1/C=C\C=N\n1c(-c2ccc(Cl)cc2)n[nH]c1=S,-29%,-31%,4.5µM*,-16%,-2%,-10%
C/C(CC(=O)Nc1ccc(N(C)C)cc1)=N\NC(=O)c1ccc([N+](=O)[O-])cc1Cl,-14%,?,45µM*,?,?,?
Cc1ccc(OC(C)C(=O)N2CC(=O)Nc3ccccc32)cc1 (centres undefined),13%,-13%,3.5µM*,23%,.,-8%
CC1=C(C(=O)OCc2ccc(C)cc2)C(c2cccc(F)c2F)CC(=O)N1 (centres undefined),.,-13%,5%[59 µM],6%,.,-3%
CCOc1cc(-c2nnc(SCC(=O)NCc3ccccc3)nc2-c2ccc(OC)c(OCC)c2)ccc1OC,.,?,7.9µM*,7%,.,50µM*
Nc1sc2c(c1C(=O)c1ccccc1)CCCC2,50µM*,?,?,-14%,-12%,-34%
CC(=O)Nc1nc(C)c(-c2csc(Nc3cccc([N+](=O)[O-])c3)n2)s1,-8%,-8%,20%[59 µM],35%,.,-2%
CC(C)(C)c1ccc(OCCNCc2ccccc2)cc1,-19%,2.2µM*,45µM*,?,9%,-8%
O=C(CSCc1ccccc1Cl)N1CCN(c2ccc(Cl)cc2)CC1,.,-8%,1%[59 µM],37%,.,8%
Cc1ccsc1C=C1C(=O)c2ccccc2C1=O,3%,?,28µM*,-7%,-16%,?
O=C(OCCOc1ccc(Br)cc1)c1ccc(Cl)c(S(=O)(=O)N2CCOCC2)c1,.,-1%,6%,41%,19%,10%
S=c1[nH]c2cc(-c3ccccc3)ccc2o1,?,-20%,10µM*,14%[57 µM],.,?
CCN(CC)CCN(C(=O)c1ccc2c(c1)OCCO2)c1nc2c(Cl)cccc2s1,?,?,50µM*,-15%,.,?
CC(O)(C#CCN1CCCCCC1)c1ccccc1 (centres undefined),6%,-20%[11.4 µM],50µM*,5%,3%,2%
NC(Cc1ccc(O)c([N+](=O)[O-])c1)C(=O)O (centres undefined),?,?,?,-5%,0%,50µM*
Cc1ccccc1N=Cc1cc2c(cc1[N+](=O)[O-])OCO2,-10%,?,45µM*,-28%,-9%,?
CCN(CC)CCNc1ccc(C)c2sc3ccc(O)cc3c(=O)c12,.,22µM*,.,?,.,.
O=C(/C=C/c1ccco1)N/C(=C\c1ccco1)C(=O)NCCc1nc2ccccc2[nH]1,50µM*,?,45µM*,0%,?,?
SMILES,Sfp PPTase inh,JMJD2A Tudor,G9a inh,HP1b chromo inh,L3MBTL1 inh,BAZ2B inh
O=S(=O)(Nc1nc2c(s1)CCCC2)c1ccc2ccccc2c1,15%,?,50µM*,9%,.,?
O=C(COc1ccc(Cl)cc1Cl)N1CCCC1,10%,-12%,?,22%,.,-6%
Cc1nc(NCc2ccccc2)c2nc(-c3ccccc3)n(CC3CCN(C)CC3)c2n1,10%,.,.,.,.,.
CCc1ccc(CN(Cc2ccco2)C(=O)c2cc(-c3ccc(C)c(F)c3)on2)cc1,.,-17%,-6%[59 µM],33%,.,?
Cc1ccccc1CN1C(=O)c2ccccc2S(=O)c2ccc(C(=O)NCc3ccc(Cl)cc3)cc21 (centres undefined),.,-13%,-8%[59 µM],26%,.,0%
OC(CCCN1CCCCC1)(c1ccccc1)c1ccc(C(F)(F)F)cc1 (centres undefined),.,-10%,.,8%,.,.
Nc1ccc(S(=O)(=O)N2CCN(S(=O)(=O)c3ccc4c(c3)OCCO4)CC2)cc1,.,-5%,.,.,.,.
CCc1n(CC(O)COCC2CC=CCC2)c2ccccc2[n+]1C (centres undefined),6%,?,50µM*,-16%,-2%,-22%
CCCOc1ccc(C2C(C(=O)/C=C/c3ccco3)=C(O)C(=O)N2CCN2CCOCC2)cc1OC (centres undefined),45µM*,?,45µM*,3%,.,.
CC(C)CC(=O)NC(=S)Nc1ccccc1F,14%,-6%,-3%[59 µM],20%,.,7%
Cn1c2c(c(=O)n(C)c1=O)C(c1ccccc1Cl)C(C#N)=C(N)O2 (centres undefined),-15%,2%,25µM*,61%,.,-23%
CN(C)c1ccc(C(CNC(=O)c2ccccc2)c2c[nH]c3ccccc23)cc1 (centres undefined),31%,?,8.9µM*,40µM*,?,14µM*
COC(=O)Cn1c(C)c(/C=C/c2cc[n+](C)cc2)c2ccccc21,3%,?,40µM*,?,0%,?
CCc1cccc(NC(=O)Nc2cccs2)c1,32µM*,?,13µM*,-7%,-14%,?
Cc1ccc(-c2nc3ccccn3c2Nc2ccccc2)o1,20µM*,-8%,50µM*,12%,-9%,-31%
COC(=O)C1=C(C(=O)OC)[C@@H]2N(Cc3ccccc3)c3ccccc3[C@@]23C[C@@H](C(=O)OC)N(S(=O)(=O)c2ccc(C)cc2)C3=N1,-5%,.,.,.,.,.
CC(=O)C1=C(O)C(=O)N(c2ccccn2)C1c1ccc(Cl)cc1 (centres undefined),13%,-3%,-14%,11%,-4%,10%
Cc1ccc2[nH]c(=O)c(CN(CCCO)Cc3nnnn3Cc3ccco3)cc2c1,.,-21%[57.1 µM],.,19%[57 µM],.,.
COc1ccc(C(=O)NC(=S)Nc2nnn(C)n2)cc1,56µM*,32µM*,3.5µM*,-37%,4%,50µM*
COc1ccc(N2CCN(S(=O)(=O)CCNC(=O)/C=C/c3ccc4c(c3)OCO4)CC2)cc1,.,-12%,?,49%,-6%,-11%
Cc1csc(NC(=O)c2ccc3ccccc3n2)n1,-2%,?,2%,9%,.,-25%
Clc1ccc(/C=N/N2CCCCC2)cc1,10%,50µM*,-36%[59 µM],-12%,?,-38%
O=C1CC(=O)N(Cc2ccco2)C(=S)N1,22µM*,56µM*,8.9µM*,-12%,.,20µM*

# From PubChem
